Compound activity deposited in PubChem BioAssay by several laboratories.
Most compounds without a hit are left out; they make up all but 3.4% or so of the library.
Mcl1-Bid inh: disrupts binding of human Mcl-1 to Bid peptide. Q07820. TR-FRET Mcl-1/Bid-Dy647 peptide binding, 1536-well. inhibition, % at 21.7 µM. actives 0.97% (n = 220,000). AID 1021;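 active = compounds that cut the binding signal by more than half at the single screening dose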;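 note: His-tagged Mcl-1 with europium anti-His antibody binding Bid BH3 peptide; 0% = Mcl-1 plus peptide wells and 100% = peptide-only wells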
Bim-Mcl-1: inhibitors of Bim-Mcl-1 interaction, human. Q07820. Bead-based flow cytometry, Bim peptide-Mcl-1 binding. inhibition, % at 10 µM. actives 0.1% (n = 190,000); in the data active = inhibition above about 40%;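 note: 0% = no compound tracer wells and 100% = peptide blocker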
p47phox inh: p47phox (human) inhibition | actives 0.53% (n = 220,000) | inhibition, % at 24.7 µM | P14598 | p47phox/p22phox peptide binding, fluorescence polarization, 2 h;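 note: 0% = p47phox with labelled peptide and 100% = labelled peptide alone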
Target sequence (P14598 whole entry, looked up): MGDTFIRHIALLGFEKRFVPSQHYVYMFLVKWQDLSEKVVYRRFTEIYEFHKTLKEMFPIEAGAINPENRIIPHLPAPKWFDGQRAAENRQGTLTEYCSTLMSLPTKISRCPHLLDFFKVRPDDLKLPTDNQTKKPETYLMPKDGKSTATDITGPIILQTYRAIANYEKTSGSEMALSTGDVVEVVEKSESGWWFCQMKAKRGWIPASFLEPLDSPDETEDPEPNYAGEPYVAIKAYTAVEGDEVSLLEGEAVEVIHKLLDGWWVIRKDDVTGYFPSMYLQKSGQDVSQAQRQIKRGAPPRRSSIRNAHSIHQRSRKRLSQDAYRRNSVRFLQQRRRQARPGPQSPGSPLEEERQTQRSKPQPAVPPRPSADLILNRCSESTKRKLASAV
14-3-3 Bad inh: disrupts binding of bovine 14-3-3 zeta to phospho-Bad peptide | actives 0.71% (n = 220,000) | P63103 | AID 781 | inhibition, % at 21.7 µM | TR-FRET 14-3-3zeta/Dy647-pBad peptide displacement, 1 h;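 active = inhibition above about 70%, limit read from the data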;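 note: 0% = full 14-3-3 plus peptide FRET controls and 100% = background without 14-3-3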
Mcl1 Noxa PPI: disrupts binding of human Mcl-1 to Noxa peptide; Q07820; TR-FRET Mcl-1/Noxa peptide binding, 2 h; inhibition, % at 21.7 µM; actives 1.5% (n = 220,000); AID 1022;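 active = compounds that cut the protein-peptide binding signal by more than 50% relative to plate controls in a single-dose test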;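 note: His-tagged Mcl-1 with rhodamine Noxa BH3 peptide and terbium anti-His antibody; 0% = Mcl-1 plus Noxa peptide wells and 100% = peptide-only wells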
eIF4E-4G inh: blocks eIF4E binding to eIF4G; P63073+Q04637; TR-FRET eIF4E-eIF4GI(517-606) binding, 2 h; inhibition, % at 21.7 µM; actives 0.37% (n = 220,000);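 note: 0% = full FRET control wells and 100% = background wells lacking eIF4GI fragment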
The depositor's hits bear a star; nt = no result given; [ ] = remark or other dose.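 Rule for the calls, unless noted: active = inhibition above about 30% (limit read from the data); inactive = the rest.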

SMILES	Mcl1-Bid inh	Bim-Mcl-1	p47phox inh	14-3-3 Bad inh	Mcl1 Noxa PPI	eIF4E-4G inh
Cc1cc(=O)[nH]c(-n2ncc(C#N)c2N)n1	-38	0	-2	-13	8	0
Cc1[nH]c2ccccc2c1/C=N/Nc1ccc([N+](=O)[O-])cc1	-55	-20	-28	-6	75*	3
CN=c1scc(-c2ccccc2F)n1/N=C(\C)c1cccnc1	-81	-2	10	6	18	10
O=C(NC1CC1)C1=C[C@@H](c2ccc(Br)cc2)C[C@@H](OCCCCO)O1	-4	0	nt	0	2	5
COc1ccc2nc(C)cc(SCC(=O)N/N=C/c3c(OC)ccc4ccccc34)c2c1	64*	-12	42*	96*[fluorescence artefact?]	3	19
O=C(Nc1ccccc1[N+](=O)[O-])C1=C(O)CCn2c1nc1ccccc12	24	6	1	nt	72*	nt
O=C(COC(=O)c1cc(-c2ccco2)nc2ccccc12)NCc1ccc2c(c1)OCO2	22	1	-2	9	76*	2
CCC(=O)Nc1ccc(/C(C)=N\NS(=O)(=O)c2ccc(C)cc2)cc1	-61	-1	170*	-9	5	-12
O=C1CCC(=O)N1c1ccc(-c2nc3sc4c(c3c(=O)o2)CCC4)cc1	-12	nt	-4	4	-16	1
O=C(CN1CCN(CCN2C(=O)c3cccc4cccc(c34)C2=O)CC1)c1ccc(F)cc1	98*	-1	-15	-9	18	-10
CC(C)CCNC(=O)C12CN(Cc3ccccc3)CC1C(c1ccc([N+](=O)[O-])cc1)=NO2 (stereo not given)	23	1	3	49	25	-4
CC(C)(C)NCCOCCOc1ccccc1-c1ccccc1	56*	-2	-6	39	4	-1
Cc1nc2ncnn2c(C)c1CCC(=O)Nc1ccc(S(=O)(=O)N2CCCCCC2)cc1	52*	-5	-9	-2	21	6
O=C(O)C1CCCN1c1ncnc2c1oc1ccccc12 (stereo not given)	-8	-2	-3	1	3	-1
COc1ccc2nc(NNC(=O)c3cc(=O)c4ccccc4o3)sc2c1	-47	5	-5	-18	72*	0
O=C(N/N=C/c1cc([N+](=O)[O-])c(N2CCOCC2)cc1N1CCOCC1)c1cccnc1	-22	2	-3	-14	23	0
CN(C)S(=O)(=O)c1cc(S(=O)(=O)N(C)C)c(Cl)cc1N	70*	2	-9	19	28	-7
Cc1ccc(SCc2c(-c3ccccc3)nn(C)c2Cl)cc1	-14	4	1	-9	9	-14
CC(NCc1ccc(N(C)C)cc1)C1CC2CCC1C2 (stereo not given)	-45	0	1	78*	37	5
Cc1ccc2[nH]c(CN3CCC(CO)(CC4CCCCO4)CC3)c(C)c2c1 (stereo not given)	-39	-2	-10	-10	-9	0
CCOC(=O)c1ccccc1Nc1cc(C)nc2nc(C)nn12	-16	0	-7	4	58*	-4
Cc1ccc(-n2c(Cc3cccs3)nnc2SCC(=O)Nc2ccc(F)c(F)c2)cc1	-3	0	75*	-4	6	-18
Cc1cc(Br)ccc1NC(=O)CNC(=O)CN1C(=O)NC2(CCCCCC2)C1=O	-32	-4	-9	13	-15	2
Cc1ccc(C(NC(=O)N2CCOCC2)C(Cl)Cl)cc1F (stereo not given)	-37	-3	-2	-8	-3	0
O=C(Cc1cccs1)N(Cc1cccs1)C1(C(=O)NC2CCCC2)CCCCC1	-6	1	0	2	-22	-4
SMILES	Mcl1-Bid inh	Bim-Mcl-1	p47phox inh	14-3-3 Bad inh	Mcl1 Noxa PPI	eIF4E-4G inh
CCOc1cc(CN2CCC(CO)(Cc3cccc(C(F)(F)F)c3)CC2)ccc1OC	-35	-4	-9	-4	5	3
OCC1(CCc2ccccc2)CCN(Cc2cc(F)ccc2-n2cccn2)CC1	-3	0	3	-4	15	-2
COc1ccc(CNC(=O)Cn2ncn3c(cc4ccccc43)c2=O)cc1	-5	nt	10	16	3	-2
OC(COCc1ccc2c(c1)OCO2)CN1CCN(Cc2ccccc2)CC1 (stereo not given)	52*	-3	-2	79*	23	-2
CC1=Nc2cccc3cccc(c23)N1C	-38	-3	7	7	61*	27
Cc1cc(N2CCCC2)c(F)cc1/C=C\[N+](=O)[O-]	-18	-1	79*	-1	0	1
COc1cccc(OC)c1C(=O)N1CCN(c2ccccn2)CC1	95*	1	-15	-5	35	6
Cc1ccc(C(=O)N2CCc3ccccc32)o1	-43	-6	-8	0	11	14
O=C(c1cnccn1)N1CCN(c2ccccc2F)CC1	-28	57*	-11	20	-9	0
O=[N+]([O-])c1cc(-c2cnc3ccccc3n2)ccc1Cl	-35	-1	-83	-4	-113	-1
Cc1[nH]c2c(ccc3ccccc32)c1C1C(CCN)C1(C)C (stereo not given)	12	-2	60*	12	10	-6
O=C(NNc1ccccc1[N+](=O)[O-])Nc1cccc(Cl)c1	-105	nt	-6	9	9	0
O=C(CSc1cccc[n+]1[O-])Nc1ccc(C(F)(F)F)cc1[N+](=O)[O-]	-8	0	-3	-12	8	3
O=C(COC(=O)CNC(=O)c1ccccc1)Nc1ccc2c(c1)OCO2	-11	-1	nt	-5	-4	3
C=CCn1c(SCC(=O)NC23CC4CC(CC(C4)C2)C3)nc2cc(C(=O)O)ccc2c1=O	20	0	1	24	18	-1
CCc1ccc(C(=O)/C=C/NCc2ccc(F)cc2)cc1	53*	-10	-21	-1	13	0
CC1(C)Cc2ccccc2/C(=C/C(=O)N2CCCCCC2)N1	-54	2	-2	74*	17	12
COc1ccc2nc(C)cc(SCC(=O)NNC(=O)COc3ccc(C)cc3)c2c1	8	-1	-8	-1	-43	1
CCN(CC)c1ccc(NC(=O)Cn2c(C(C)NC(=O)c3ccccc3)nc3ccccc32)cc1 (stereo not given)	35	4	39*	60	37	0
O=C(CSc1nccc(=O)[nH]1)c1ccccc1Br	71*	-2	-8	-4	-9	2
O=C(Nc1ccc2c(c1)OCCO2)c1c(F)c(F)c(F)c(F)c1F	-16	-6	63*	9	-13	1
CC(C)(O)C1Cc2cc(/C=C/C(=O)O)c(O)cc2O1 (stereo not given)	-25	-6	85*	32	61*	62*
ClCC1=Nc2cccc3cccc(c23)N1	-75	nt	10	8	58*	13
Cc1nc(-c2cccc(NC(=O)c3cccs3)c2)cs1	5	0	-12	-2	-2	8
